Experimental data as given in PubChem BioAssay AID743373 (National Center for Advancing Translational Sciences (NCATS), 2014).
Inconclusive results are not listed. The source made the active and inactive calls. Calls come from the whole dose curve; as a rule, active = well fitted inhibition curve with a large enough effect; inconclusive = small, poorly fitted or top-dose-only effect; inactive = flat fitted curve, though single readings scatter.

Biological target: Galactokinase (Homo sapiens) (UniProt P51570)
Assay: qHTS for Inhibitors of Human Galactokinase (GALK): Confirmation Assay for SAR round 4
Conditions: recombinant GALK, ADP-Glo luminescence, 1 h
Source text: Inherited deficiency of galactose-1-phosphate uridyltransferase (GALT) can result in a potentially lethal disorder called Classic Galactosemia (OMIM 230400). Several lines of evidence indicate that an elevated level of galactose-1-phosphate (gal-1-p), the product of galactokinase (GALK), is a major, if not sole, pathogenic mechanism in patients with classic galactosemia. Therefore, finding inhibitors of GALK is a potential novel therapy for this inherent metabolic disease and is the long term goal of this project. Active compounds observed in the qHTS GALK assay (AID: 1868) were cherry picked and re-screened for validation. GALK (provided by Kent Lai) was assayed using ATP and D-(+)-Galactose (Sigma-Aldrich cat# G0750) as substrates. Promega ADP-Glo technology was used to detect the ADP product formed after the kinase reaction. […]
Two uL/well of ATP-buffer solution (35 uM ATP, 20mM HEPES pH8.0, 5 mM MgCl2, 60 mM NaCl, 1 mM DTT, 0.01% BSA final concentration) was dispensed into 1536-well, assay plates (Greiner, solid white medium-binding plates) with Aurora Discovery BioRAPTR Flying Reagent Dispenser (FRD; Beckton-Dickenson). […] Luminescence was detected with the ViewLux plate reader (Perkin Elmer, Waltham, MA) using a 1 sec exposure time and 2x binning.

Chain of Galactokinase (Homo sapiens) (P51570 whole entry, looked up): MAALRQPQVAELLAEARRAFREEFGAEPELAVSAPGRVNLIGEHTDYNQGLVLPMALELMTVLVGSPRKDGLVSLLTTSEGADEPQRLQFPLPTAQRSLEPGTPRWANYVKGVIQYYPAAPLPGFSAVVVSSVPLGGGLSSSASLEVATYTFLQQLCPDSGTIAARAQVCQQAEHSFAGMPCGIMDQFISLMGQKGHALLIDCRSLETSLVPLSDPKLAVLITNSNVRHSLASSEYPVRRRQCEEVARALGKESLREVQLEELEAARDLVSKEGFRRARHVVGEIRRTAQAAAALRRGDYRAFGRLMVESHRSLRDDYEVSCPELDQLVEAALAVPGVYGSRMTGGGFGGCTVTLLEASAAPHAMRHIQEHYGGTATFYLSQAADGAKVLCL

Row | SMILES | Potency
1 | CC1=C(C(=O)Nc2nncs2)C(c2nn(C)cc2Cl)N=C(Nc2nc3ccccc3o2)N1 (configuration not stated) | 6.85 µM (active)
2 | Cn1cc(Br)c(C2N=C(Nc3nc4ccccc4o3)NC3=C2C(=O)CCC3)n1 (configuration not stated) | 4.32 µM (active)
